# CYP2C9 activ: activators of human CYP2C9. recombinant CYP2C9, luciferin-H conversion, luminescence; active compounds read high; factor 1 = untreated enzyme, 0 = blocked. activation factor at 5 µM. 1.4% of 96,000 active. AID 1024;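 active means activation factor of 2 or more for CYP2C9 at a 5 µM dose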
# CYP2C19 activ: increases human CYP2C19 enzyme activity | recombinant CYP2C19, luciferin-H EGE luminescence; active compounds read high; 0 = fully inhibited enzyme, 1 = untreated enzyme | activation factor at 5 µM | 96,000 tested, under 10 active;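 active means activation factor of at least 2 at 5 µM in the primary screen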
# Target sequence (P33261 whole entry, looked up): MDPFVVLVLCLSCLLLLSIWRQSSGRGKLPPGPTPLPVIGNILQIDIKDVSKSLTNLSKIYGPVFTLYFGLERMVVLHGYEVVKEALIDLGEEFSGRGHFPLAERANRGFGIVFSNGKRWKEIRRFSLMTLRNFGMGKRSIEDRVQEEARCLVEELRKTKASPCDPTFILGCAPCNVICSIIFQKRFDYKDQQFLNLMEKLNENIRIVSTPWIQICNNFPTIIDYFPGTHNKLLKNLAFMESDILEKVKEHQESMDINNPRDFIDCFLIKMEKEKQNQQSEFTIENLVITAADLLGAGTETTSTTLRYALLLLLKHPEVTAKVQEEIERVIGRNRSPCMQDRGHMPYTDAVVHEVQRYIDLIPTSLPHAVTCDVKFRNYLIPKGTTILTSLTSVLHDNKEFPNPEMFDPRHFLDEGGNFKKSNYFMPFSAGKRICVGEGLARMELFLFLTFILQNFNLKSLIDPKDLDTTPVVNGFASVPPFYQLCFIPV
# CYP2C9 inhib: human CYP2C9 inhibition; CYP2C9 Supersomes, luciferin-H conversion, luminescence; inhibition, % at 5 µM; 20% of 96,000 active; P11712;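 active means blocking of liver enzyme CYP2C9 beyond about 50% at 5 µM, limit read from the data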
# CYP2C19 inhib: inhibitors of human CYP2C19. CYP2C19 Supersomes, luciferin-H EGE luminescence, 30 min. inhibition, % at 5 µM. 21% of 96,000 active. AID 778;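 active means CYP2C19 inhibition above a set limit at 5 µM in the primary screen, cut at about 50% in these data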
# Cav3 T inh: blocks human Cav3.2 T-type calcium channel | Cav3.2-expressing cells, Fluo-4 calcium fluorescence FDSS; active compounds read low | B-score at 10 µM | 4% of 100,000 active | AID 449739;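 active means single-dose well whose peak fluorescence ratio is a statistical outlier from its plate by either plate-standardised score or position-corrected B-score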
# A number is an active result; . = inactive; / = not tested or not shown. A selection: hits, their analogues and other compounds. The true share with any hit is near 27%.
SMILES,CYP2C9 activ,CYP2C19 activ,CYP2C9 inhib,CYP2C19 inhib,Cav3 T inh
Cc1cc(C)nc(N(C#N)Cc2ccc(Br)cc2)n1,.,.,.,67.8,.
COP(=O)(/C=C/c1ccccc1)C(O)c1ccc(F)cc1 (centres undefined),.,.,.,.,.
OC(C#Cc1ccccn1)c1cccs1 (centres undefined),.,.,.,.,.
CCOC(=O)Cn1c(=O)oc2cc(S(=O)(=O)Nc3ccc(N(CC)CC)cc3C)ccc21,.,.,61,67,.
Cc1ccc(S(=O)(=O)N2CCCC2C(=O)Oc2ccccc2)cc1 (centres undefined),.,.,.,75.3,.
COC(=O)c1ccc(NC(=O)Cc2ccccc2)cc1,.,.,70,83,.
c1ccc2c(c1)CCCN2Cc1nnnn1C1CCCC1,.,.,59,96,.
Cc1cc(N2CCN(c3ccccc3)CC2)n2nnnc2n1,.,.,.,.,/
COC(=O)C1N[C@@H]([C@@H](NC(=O)COc2ccccc2)C(=O)NCc2ccsc2)SC1(C)C (some centres undefined),/,/,/,/,.
CCc1ccccc1NC(=S)N1CCC(C(=O)c2ccc(F)cc2)CC1,.,.,.,.,.
O=C(Nc1ccccc1-c1ccccc1)c1ccc(Br)o1,.,.,.,.,-3.9
CCCn1c(Cc2ccccc2)n[nH]c1=S,.,.,.,.,.
Cc1ccc(Cl)cc1N1CCN(S(=O)(=O)c2cccc(S(=O)(=O)N3CCCC3)c2)CC1,.,.,87,64,.
O=C(C1CCN(S(=O)(=O)c2ccc3c(c2)OCCO3)CC1)N1CCc2ccccc21,.,.,.,.,.
CSc1nc2ccc(S(=O)(=O)N3CCCC3)cc2s1,.,.,52.8,99.4,.
Cc1ccc(S(=O)(=O)CC(=O)c2ccc(C)c([N+](=O)[O-])c2)cc1,2,.,.,.,.
C=CCC(=O)OCC(=O)Nc1ccc(Oc2ccccc2)cc1,.,.,.,.,/
Cc1ccc(C)c(/C(O)=C2\C(=O)C(=O)N(CCCn3ccnc3)C2c2cccnc2)c1 (centres undefined),/,/,/,/,.
O=S(=O)(NCCc1ccccn1)c1ccc(F)c(F)c1,.,.,.,85,.
Cc1noc(NS(=O)(=O)c2ccc(NC(=O)CS(=O)(=O)c3ccccc3)cc2)c1C,.,.,54,.,/
Cc1cccc(NC(=O)CCN2C(=O)C3C4C=CC(C4)C3C2=O)c1 (centres undefined),.,.,.,85,.
CCN1c2ccccc2-c2nc3ccccc3n2C1c1ccccn1 (centres undefined),.,.,.,.,.
COc1ccc(CCCc2nnc(SCC(=O)Nc3nccs3)n2C)cc1C,.,.,.,59,.
Cc1sc2c(=O)n3c(nc2c1C(=O)NCCCN1CCOCC1)CCCCC3,.,.,90,86,.
Cc1ccccc1OCCCn1c(=O)sc2ccccc21,.,.,54.9,.,.
SMILES,CYP2C9 activ,CYP2C19 activ,CYP2C9 inhib,CYP2C19 inhib,Cav3 T inh
O=C(/C(=C/O)N=Nc1ccccc1)c1ccncc1,.,.,68,96,/
COc1ccc(C(=O)Nc2ccncc2)cc1OC,.,.,.,57,.
O=C(c1ccc(C(=O)N2CCOCC2)nc1)N1CCOCC1,.,.,.,.,.
O=C(CSc1nnc(-c2ccncc2)n1-c1ccc(Cl)cc1)N1CCOCC1,.,.,77,98,.
CC(=O)N1c2c(cc(Br)cc2S(=O)(=O)N2CCN(C(=O)c3ccco3)CC2)CC1C (centres undefined),/,/,/,/,.
COc1c(OC)c(O)c2c(=O)cc(-c3c(O)cccc3O)oc2c1OC,/,/,/,/,.
Cc1ccc(-c2cc(C(F)F)n3ncc(C(=O)Nc4c(C)nn(Cc5ccccc5Cl)c4C)c3n2)cc1,.,.,88.9,.,.
Cc1ccc(N(CC(=O)Nc2ccc(F)c(Cl)c2)S(=O)(=O)c2c(C)noc2C)cc1,.,.,.,.,.
Brc1ccc2cccnc2c1,.,.,.,.,.
Cc1cc(C)nc(-n2nc(C)c3c(C)c(C)c(C)nc32)n1,.,.,.,.,.
O=C(Nc1ccc(OC(F)(F)F)cc1)c1n[nH]c(Cn2cncn2)n1,.,.,.,.,.
CC1Cc2ccccc2N1C(=O)COc1nc2ccccc2nc1N1CCOCC1 (centres undefined),.,.,.,.,/

# Screening results as filed in PubChem.
